As a reminder, the inhibition is the drop in the measured response relative to a control, in per cent.

Structures are written as SMILES.

The assay has as its target Glucose transporter (Leishmania mexicana) (UniProt O61059). Put plainly: ST_JUDE_LEISH: Cytotoxicity at 2uM final concentration against transgenic Leishmania Mexicana promastigotes LmGT2 that are glucose transport deficient and complemented with the L. Mexicana glucose transporter 2. Activity is measured by DNA content using SYBR green in vitro. The format is functional.
For `COc1ccc(-c2cccc(NC(=O)c3ccc(F)cc3)c2)cc1CN1CCCN(C)CC1`, the inhibition amounted to 7.43%.
For `COc1cccc(Nc2c(C(N)=O)cnc3ccc(-c4ccc([S+](C)[O-])cc4)cc23)c1` (stereo not given) the value was 0.66%; for `CCOC(=O)c1ccc(NC(=O)NCCCC2CCCN(CCCCCNC(=O)/C=C/c3ccc(Cl)c(Cl)c3)C2)cc1` (stereo not given), 0.52%; for `CN(C)Cc1cccc(-c2ccc(NC(=O)c3ccc4c(=O)n(CCN5CCCCC5)cnc4c3)cc2)c1`, 0.81%.
For `CC=CC1CCNC(C(O)c2ccnc3ccc(OC)cc23)C1` (stereo not given), the inhibition was 2.9%.
For `CN1CCC(C(=O)Nc2ccc(-c3ccc(-c4nc5ccccc5[nH]4)s3)cc2)CC1` the value was 0.49%; for `CCC(C)c1ccc(NC(=O)Nc2ccc(Cn3ncc(N4CCCNCC4)c(Cl)c3=O)cc2)cc1` (stereo not given), -0.01%; for `O=C(Nc1nc(-c2cc(F)ccc2F)cs1)c1cncc(Br)c1`, 1.42%.
As to `OC1(c2ccccc2)CCN(Cc2cccc(-c3c[nH]c4nc(NC5CCCC5)ncc34)c2)C1` (stereo not given), the inhibition was found to be 4.81%.
For `COc1ccc(CN(C)CC(O)COc2ccc(NC(=O)c3cccc4c(=O)c5cccc(OC)c5[nH]c34)cc2)cc1OC` (stereo not given) the value was 3.9%; for `Cc1ccc(-c2ccc(Cl)cc2Oc2cnc(N)nc2N)o1`, 0.26%; for `c1csc(-c2ccc3c(c2)CC(NCc2c[nH]c4cnccc24)C3)c1` (stereo not given), 5.84%.
To `N=C(N)NN=CC(=O)Nc1ccc(Br)cc1` belongs -1.29%.
As for `O=C(CCOc1ccccc1)NCC1CCCO1` (stereo not given), the inhibition worked out at 1.06%.
As to `Cc1cc(N[C@@H](CC(C)C)C(=O)NCCCOC(C)C)nc(NCCc2ccc(F)cc2)n1`, the inhibition is 0.62%.
For `CC(C)Sc1ccc(Cl)cc1CON1C(=N)N=C(N)NC1(C)C` the value was 0.87%; for `CC(C)c1ccc(NC(=O)c2cccc(CN3CCCN(Cc4cccc(C#N)c4)CC3)c2)cc1`, 3.39%; for `Cc1cc(N[C@@H](Cc2ccccc2)C(=O)Nc2ccccc2)nc(NCCc2ccccc2)n1`, 0.11%.
On to `Cc1ccc(O)c(CN2CCCC(COC(c3ccc(F)cc3)c3ccc(F)cc3)C2)c1` (stereo not given), for which the inhibition was -4.12%.
For `CC(CN(C)C)C(=O)Nc1cccc(-c2ccc(-c3nc4ccccc4[nH]3)s2)c1` (stereo not given) the value was 3.78%.
To `COc1ccc2ccccc2c1C=NN=c1cc(C)[nH]c2cc(C(F)(F)F)ccc12` belongs 6.68%.
To `CC1CCCCC1N(C)C1CCN(CCCNC(=O)C=Cc2ccc(Cl)cc2Cl)CC1` (stereo not given) belongs 1.66%.
Turning to `Cc1nc(C)c(-c2ccc(Oc3ccc(OC(F)(F)F)cc3)cc2)c(O)c1I`, the inhibition is -1.65%.
For `CCCCCOc1ccc(C(=NC)N(CCCCC)CCCCC)c2ccccc12` the value was 7.32%; for `O=C(Nc1ccc(-c2csc(-c3nc4ccccc4[nH]3)c2)cc1)Nc1ccc(Cl)c(Cl)c1`, -1.48%; for `N=C(N)NN=Cc1cc([N+](=O)[O-])ccc1Sc1ccccc1CO`, 0.68%.
For the molecule `N#Cc1ccc2c(c1)CN(CCCCNC(=O)c1ccc(-c3ccccc3)cc1)CC2`, the inhibition was found to be 3.99%.
As for `NS(=O)(=O)c1cccc(Br)c1`, the inhibition worked out at 2.22%.
To `Cc1cccc(CC2CC(=O)N(c3ccc([N+](=O)[O-])cc3)C2=O)c1` (stereo not given) belongs 7.64%.
For `Fc1ccc(Nc2ccnc3cc(-c4ccc(CNCCN5CCOCC5)o4)ccc23)c(Cl)c1`, the inhibition was 2.34%.
For `CC1(C)CCCC(=Cc2ccc(Br)cc2)C1(O)Cn1ccnc1` (stereo not given) the value was 13.5%; for `O=C(/C=C/c1ccc(Cl)c(Cl)c1)NCCCCN1CCC(c2c[nH]c3ccccc23)CC1`, -0.01%; for `CC(C)C1=C[C@H]2C[C@]3(C4OCCO4)[C@@H]4CC[C@@H](C)[C@H]4C[C@@]2(COCc2cccc(C#N)c2)[C@]13C(=O)OC(c1ccccc1)c1ccccc1`, 2.75%.
For the molecule `CC(C)Cn1c(Sc2ccc(C#N)c([N+](=O)[O-])c2)nnc1-c1cccs1`, the inhibition was determined as 0.24%.
To `CO/C(=C\C=C\c1cc2cc(Cl)c(Cl)cc2[nH]1)C(=O)NCCCN1CCN(C2CCCCC2)CC1` belongs 2.31%.
With `COc1cccc(NC(=O)NC2CCN(c3ccnc(Nc4cc(OC)c(OC)c(OC)c4)n3)C2)c1` (stereo not given), the inhibition was found to be 5.86%.
For `Cc1cccc(/C=C/C(=O)NC2CCC(N3CCC(c4ccccc4C)CC3)CC2)c1` (stereo not given) the value was -0.99%.
To `O=C(Nc1ccc(-c2cccc(-c3nc4cc(F)ccc4[nH]3)c2)cc1)c1ccncc1` belongs 12.9%; to `CCc1ccc(CN2CCC(CNC(=O)c3cc(-c4ccccc4F)cs3)C2)cc1` (stereo not given), 1.83%; to `CCn1c2ccccc2c2cc(Cc3cnc(N)nc3N)ccc21`, 3.47%.

For the origin of these results see ChEMBL document CHEMBL3433997, “St. Jude Leishmania screening dataset” (2016).
